Changes are numbered by the printed parent chain.
Columns and labels:
Test in all cases: protein-binding microarray (PBM); PBM: ~300 nM protein, 6 mM HEPES pH 7.8, 80 mM KCl, 0.5 mM EDTA, 0.5 mM EGTA, 6% glycerol, 35 ng/ul poly-dIdC, 1% milk, 1 h, room temperature; Ap Aiptasia and Nv Nematostella (sea anemones) / Co Capsaspora / Aq Amphimedon (sponge) / Dm Drosophila / Hu human; RHD is the Rel homology domain; high values mean tight binding
Settings in all cases: dsDNA, one strand shown
GST-Ap-NF-kB RHD = biological target: T1, GST-Ap-NF-kB RHD (Exaiptasia pallida (Aiptasia), UniProt A0A913YAJ5 2-422)
T1 sequence: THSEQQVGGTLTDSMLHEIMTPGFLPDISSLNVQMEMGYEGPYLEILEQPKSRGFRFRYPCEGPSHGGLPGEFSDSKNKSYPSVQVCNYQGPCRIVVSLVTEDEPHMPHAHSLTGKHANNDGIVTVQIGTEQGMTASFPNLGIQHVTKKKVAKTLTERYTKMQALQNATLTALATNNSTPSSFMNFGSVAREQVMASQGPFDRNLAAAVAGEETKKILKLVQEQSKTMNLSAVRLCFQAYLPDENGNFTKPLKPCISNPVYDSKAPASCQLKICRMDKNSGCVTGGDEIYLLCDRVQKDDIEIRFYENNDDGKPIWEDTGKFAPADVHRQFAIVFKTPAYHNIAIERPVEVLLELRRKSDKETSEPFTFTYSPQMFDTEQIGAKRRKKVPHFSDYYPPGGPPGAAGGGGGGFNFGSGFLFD

[1] = biological target: T2, GST-Nv-NF-kB (Cys allele) (Nematostella vectensis, UniProt E5G601 2-411)
T2 sequence: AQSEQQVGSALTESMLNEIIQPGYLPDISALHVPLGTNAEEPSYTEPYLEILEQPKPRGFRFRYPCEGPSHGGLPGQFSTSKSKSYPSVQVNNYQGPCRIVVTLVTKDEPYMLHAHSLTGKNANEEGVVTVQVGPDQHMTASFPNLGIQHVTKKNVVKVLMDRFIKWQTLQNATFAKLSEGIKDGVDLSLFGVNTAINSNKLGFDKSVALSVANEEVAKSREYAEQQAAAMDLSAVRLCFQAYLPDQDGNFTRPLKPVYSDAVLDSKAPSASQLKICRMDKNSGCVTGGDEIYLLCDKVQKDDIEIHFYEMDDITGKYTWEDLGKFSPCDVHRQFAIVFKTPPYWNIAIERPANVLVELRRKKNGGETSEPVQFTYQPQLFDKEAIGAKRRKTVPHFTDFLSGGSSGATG

[2] = biological target: T3, GST-Nv-NF-kB (Ser allele) (Nematostella vectensis, UniProt A7UNT2 2-411)
T3 sequence: T2 sequence with Q21R, C66S, S207N, E215Q, V217A, E225K, A268E, D399E

GST-Co-NF-kB = biological target: T4, GST-Co-NF-kB (Capsaspora owczarzaki, UniProt F1ARL5 200-546)
T4 sequence: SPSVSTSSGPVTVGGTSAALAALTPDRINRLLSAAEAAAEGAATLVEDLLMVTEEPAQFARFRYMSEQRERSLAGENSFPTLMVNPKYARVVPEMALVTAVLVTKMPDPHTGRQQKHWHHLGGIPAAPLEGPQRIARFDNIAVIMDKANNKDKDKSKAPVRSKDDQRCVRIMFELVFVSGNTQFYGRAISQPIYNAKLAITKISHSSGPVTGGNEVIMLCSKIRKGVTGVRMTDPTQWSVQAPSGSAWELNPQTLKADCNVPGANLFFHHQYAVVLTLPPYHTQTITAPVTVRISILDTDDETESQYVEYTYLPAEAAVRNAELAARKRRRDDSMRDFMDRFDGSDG

GST-Dm-Relish = biological target: T5, GST-Dm-Relish (Drosophila melanogaster, UniProt Q94527 99-473)
T5 sequence: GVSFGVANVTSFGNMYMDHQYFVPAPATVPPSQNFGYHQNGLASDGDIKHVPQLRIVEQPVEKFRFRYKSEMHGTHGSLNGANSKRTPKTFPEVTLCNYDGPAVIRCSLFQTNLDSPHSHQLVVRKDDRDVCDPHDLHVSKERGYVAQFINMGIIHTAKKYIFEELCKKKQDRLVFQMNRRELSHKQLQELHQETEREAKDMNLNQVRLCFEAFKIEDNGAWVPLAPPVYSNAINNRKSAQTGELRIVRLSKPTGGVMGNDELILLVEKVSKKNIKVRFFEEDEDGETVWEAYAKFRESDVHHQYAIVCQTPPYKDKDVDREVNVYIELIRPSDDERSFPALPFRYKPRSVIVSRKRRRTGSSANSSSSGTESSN

GST-Aq-NF-kB = biological target: T6, GST-Aq-NF-kB (Amphimedon queenslandica, UniProt A9Y5G7 2-389)
T6 sequence: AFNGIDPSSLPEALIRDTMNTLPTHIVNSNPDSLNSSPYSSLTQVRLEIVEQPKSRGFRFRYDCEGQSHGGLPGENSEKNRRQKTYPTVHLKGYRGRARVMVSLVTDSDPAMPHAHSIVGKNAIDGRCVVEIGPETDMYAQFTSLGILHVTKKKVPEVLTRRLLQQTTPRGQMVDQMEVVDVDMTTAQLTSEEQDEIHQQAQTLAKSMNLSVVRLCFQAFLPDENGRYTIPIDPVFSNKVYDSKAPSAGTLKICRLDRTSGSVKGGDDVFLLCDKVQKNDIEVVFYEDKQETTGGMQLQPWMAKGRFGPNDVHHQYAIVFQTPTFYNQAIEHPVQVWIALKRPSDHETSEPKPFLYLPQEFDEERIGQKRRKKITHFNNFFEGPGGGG

GST-Hu-p50 = GST-Hu-p50 (Homo sapiens, UniProt P19838 7-356)
Sequence of GST-Hu-p50 (P19838 7-356): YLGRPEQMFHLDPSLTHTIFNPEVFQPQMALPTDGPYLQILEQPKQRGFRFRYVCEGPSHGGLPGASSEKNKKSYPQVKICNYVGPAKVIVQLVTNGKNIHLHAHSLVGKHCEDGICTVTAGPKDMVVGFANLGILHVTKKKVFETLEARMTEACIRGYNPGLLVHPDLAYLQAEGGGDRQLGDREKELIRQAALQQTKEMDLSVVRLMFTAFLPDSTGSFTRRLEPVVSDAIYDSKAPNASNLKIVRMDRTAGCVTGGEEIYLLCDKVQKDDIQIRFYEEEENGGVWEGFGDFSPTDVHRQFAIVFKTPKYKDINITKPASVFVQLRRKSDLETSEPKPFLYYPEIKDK

Sequence | binding signal (GST-Ap-NF-kB RHD) [z-score] | binding signal [1] [z-score] | binding signal [2] [z-score] | binding signal (GST-Co-NF-kB) [z-score] | binding signal (GST-Dm-Relish) [z-score] | binding signal (GST-Aq-NF-kB) [z-score] | binding signal (GST-Hu-p50) [z-score]
CCGATTAACATCAGACTTTCCCCTGATGTTAATCGGGTCTTGATTCGCTTGACGCTGCTG | 6.18 | 7.69 | 8.83 | 7.36 | 4.9 | 6.81 | 5.61
CCGATTAACATCAATTTTCCCCCTGATGTTAATCGGGTCTTGATTCGCTTGACGCTGCTG | 7.68 | 8.57 | 11.2 | 12 | 4.81 | 6.79 | 7.47
CCGATTAACATCAGGATTTACCCTGATGTTAATCGGGTCTTGATTCGCTTGACGCTGCTG | 3.04 | 4.29 | 3.54 | 1.85 | 5.15 | 6.67 | 3.39
CCGATTAACATCAAACATCCCCTTGATGTTAATCGGGTCTTGATTCGCTTGACGCTGCTG | 6.4 | 7.13 | 7.29 | 2.37 | 6.75 | 6.17 | 5.4
CCGATTAACATCAGGGGAATAACTGATGTTAATCGGGTCTTGATTCGCTTGACGCTGCTG | 6.5 | 8.18 | 7.95 | 7.09 | 9.39 | 6.98 | 5.61
CCGATTAACATCACGGGGAAAACTGATGTTAATCGGGTCTTGATTCGCTTGACGCTGCTG | 7.27 | 7.6 | 9.43 | 10.2 | 5.68 | 5.55 | 5.8
CCGATTAACATCAAAGTTTCCCCTGATGTTAATCGGGTCTTGATTCGCTTGACGCTGCTG | 7.96 | 9.57 | 12 | 10.6 | 5.37 | 7.26 | 6.85
CCGATTAACATCAACAAACCCCCTGATGTTAATCGGGTCTTGATTCGCTTGACGCTGCTG | 6.74 | 5.37 | 6.79 | 2.52 | 7.26 | 5.03 | 6.59
CCGATTAACATCAATCTTTCCCCTGATGTTAATCGGGTCTTGATTCGCTTGACGCTGCTG | 5.5 | 7.61 | 8.93 | 8.32 | 3.33 | 5.91 | 5.41
CCGATTAACATCACGGGGGATTCTGATGTTAATCGGGTCTTGATTCGCTTGACGCTGCTG | 8.95 | 7.68 | 8.48 | 7.06 | 7.96 | 6.51 | 7.01
CCGATTAACATCAAAAGTTCCCCTGATGTTAATCGGGTCTTGATTCGCTTGACGCTGCTG | 8.35 | 9.74 | 10.9 | 9.64 | 9.48 | 7.95 | 6.5
CCGATTAACATCAGGGGGAATCATGATGTTAATCGGGTCTTGATTCGCTTGACGCTGCTG | 8.02 | 7.33 | 8.26 | 8.51 | 6.2 | 5.7 | 6.66

— PMC5700166
